Five molecules from PubChem BioAssay can be followed below.

The test system of experiment [1] is PRMT1 (protein arginine N-methyltransferase 1). Nature of the experiment: small molecules binding arginine methyltransferase PRMT1 – biochemical, small-molecule microarray, 635 nm fluorescence, primary screen (AID 1088).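 Note: binding of Prmt1 protein to compounds spotted on small-molecule microarray slides.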 As to conditions: higher = more signal.
Experiment [2] can be described thus: growth effects on S. cerevisiae YJM789 – YJM789 clinical isolate, OD600, 24 h, basal, primary screen (AID 1089).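 Note: growth of clinical yeast isolate S. cerevisiae YJM 789 seeded 1000 cells per well; test concentration not given here.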 To be noted: higher = more signal, called active from +8 up or from −8 down.
The nature of experiment [3]: S. pombe growth modifiers, basal conditions – strain 972, OD600, 24 h, no modulator, primary screen (AID 1090).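 Note: basal condition with compound alone and no growth modifier present; test concentration not given here.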 To be noted: S. pombe 972 growth, higher = more signal, called active from +8 up or from −8 down.
The nature of experiment [4]: budding yeast growth modifiers under rapamycin – strain BY4716, OD600, 96 h, primary screen (AID 1091). Note: test concentration not given here. To be noted: S. cerevisiae BY4716 + rapamycin, higher = more signal, called active from +8 up or from −8 down.
The target of experiment [5] is Torsin-1A-interacting protein 2 (Homo sapiens) (UniProt Q8NFQ8). Nature of the experiment: small molecules binding lysate-expressed LULL1 – cell lysate, human LULL1 lysate, 635/667 nm fluorescence, primary screen (AID 1092).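 Note: probe is lysate of COS7 cells overexpressing human LULL1; score merges per-feature 667 nm fluorescence with signal-to-noise.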 As to conditions: small-molecule microarray, hLULL1 lysate binding, 635 nm fluorescence; higher = more signal.
Chain of Torsin-1A-interacting protein 2 (Homo sapiens) (Q8NFQ8 whole entry, looked up): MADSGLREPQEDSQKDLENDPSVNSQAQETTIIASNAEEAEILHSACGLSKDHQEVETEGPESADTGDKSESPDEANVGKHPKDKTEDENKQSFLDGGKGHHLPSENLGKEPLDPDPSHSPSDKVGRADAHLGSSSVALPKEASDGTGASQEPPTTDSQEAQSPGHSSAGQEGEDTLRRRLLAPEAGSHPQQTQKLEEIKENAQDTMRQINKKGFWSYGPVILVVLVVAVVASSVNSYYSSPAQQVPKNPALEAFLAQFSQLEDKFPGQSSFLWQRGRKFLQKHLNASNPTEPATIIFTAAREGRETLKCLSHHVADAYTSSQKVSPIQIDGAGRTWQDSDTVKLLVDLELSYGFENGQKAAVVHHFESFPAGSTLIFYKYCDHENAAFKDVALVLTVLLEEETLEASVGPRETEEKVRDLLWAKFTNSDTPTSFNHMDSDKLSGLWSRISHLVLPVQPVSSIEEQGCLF
Experiment [6] in a line: optical density change of DRC41 E. coli – strain DRC41, OD650, 24 h, E. coli filamentation project, primary screen (AID 1093).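 Note: MC1000 strain lacking acrAB efflux and sulA so SOS filamentation is blocked; test concentration not given here.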 As to conditions: E. coli DRC41 growth, higher = more signal, called active from +8 up or from −8 down.
Experiment [7] in a line: probe aLefty2 binding to arrayed compounds – biochemical, biotinylated probe, 635/667 nm fluorescence, primary screen (AID 1094).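 Note: score merges spot fluorescence near 667 nm with spot signal-to-noise ratio.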 To be noted: small-molecule microarray, higher = more signal.
The test system of experiment [8] is Noggin (protein binding on small-molecule microarray). Nature of the experiment: small molecules binding Noggin protein – biochemical, 635/667 nm fluorescence, primary screen (AID 1095).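 Note: score merges 667 nm feature fluorescence with signal to noise over triplicate slides.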 To be noted: 635 nm fluorescence, higher = more signal.
The target in experiment [9] is Neurogenic locus notch homolog protein 3 (Homo sapiens) (UniProt Q9UM47). Nature of the experiment: small molecules binding NOTCH3 protein – biochemical, 635/667 nm fluorescence, primary screen (AID 1096). To be noted: small-molecule microarray, 635 nm fluorescence, higher = more signal.
Chain of Neurogenic locus notch homolog protein 3 (Homo sapiens) (Q9UM47 whole entry, looked up): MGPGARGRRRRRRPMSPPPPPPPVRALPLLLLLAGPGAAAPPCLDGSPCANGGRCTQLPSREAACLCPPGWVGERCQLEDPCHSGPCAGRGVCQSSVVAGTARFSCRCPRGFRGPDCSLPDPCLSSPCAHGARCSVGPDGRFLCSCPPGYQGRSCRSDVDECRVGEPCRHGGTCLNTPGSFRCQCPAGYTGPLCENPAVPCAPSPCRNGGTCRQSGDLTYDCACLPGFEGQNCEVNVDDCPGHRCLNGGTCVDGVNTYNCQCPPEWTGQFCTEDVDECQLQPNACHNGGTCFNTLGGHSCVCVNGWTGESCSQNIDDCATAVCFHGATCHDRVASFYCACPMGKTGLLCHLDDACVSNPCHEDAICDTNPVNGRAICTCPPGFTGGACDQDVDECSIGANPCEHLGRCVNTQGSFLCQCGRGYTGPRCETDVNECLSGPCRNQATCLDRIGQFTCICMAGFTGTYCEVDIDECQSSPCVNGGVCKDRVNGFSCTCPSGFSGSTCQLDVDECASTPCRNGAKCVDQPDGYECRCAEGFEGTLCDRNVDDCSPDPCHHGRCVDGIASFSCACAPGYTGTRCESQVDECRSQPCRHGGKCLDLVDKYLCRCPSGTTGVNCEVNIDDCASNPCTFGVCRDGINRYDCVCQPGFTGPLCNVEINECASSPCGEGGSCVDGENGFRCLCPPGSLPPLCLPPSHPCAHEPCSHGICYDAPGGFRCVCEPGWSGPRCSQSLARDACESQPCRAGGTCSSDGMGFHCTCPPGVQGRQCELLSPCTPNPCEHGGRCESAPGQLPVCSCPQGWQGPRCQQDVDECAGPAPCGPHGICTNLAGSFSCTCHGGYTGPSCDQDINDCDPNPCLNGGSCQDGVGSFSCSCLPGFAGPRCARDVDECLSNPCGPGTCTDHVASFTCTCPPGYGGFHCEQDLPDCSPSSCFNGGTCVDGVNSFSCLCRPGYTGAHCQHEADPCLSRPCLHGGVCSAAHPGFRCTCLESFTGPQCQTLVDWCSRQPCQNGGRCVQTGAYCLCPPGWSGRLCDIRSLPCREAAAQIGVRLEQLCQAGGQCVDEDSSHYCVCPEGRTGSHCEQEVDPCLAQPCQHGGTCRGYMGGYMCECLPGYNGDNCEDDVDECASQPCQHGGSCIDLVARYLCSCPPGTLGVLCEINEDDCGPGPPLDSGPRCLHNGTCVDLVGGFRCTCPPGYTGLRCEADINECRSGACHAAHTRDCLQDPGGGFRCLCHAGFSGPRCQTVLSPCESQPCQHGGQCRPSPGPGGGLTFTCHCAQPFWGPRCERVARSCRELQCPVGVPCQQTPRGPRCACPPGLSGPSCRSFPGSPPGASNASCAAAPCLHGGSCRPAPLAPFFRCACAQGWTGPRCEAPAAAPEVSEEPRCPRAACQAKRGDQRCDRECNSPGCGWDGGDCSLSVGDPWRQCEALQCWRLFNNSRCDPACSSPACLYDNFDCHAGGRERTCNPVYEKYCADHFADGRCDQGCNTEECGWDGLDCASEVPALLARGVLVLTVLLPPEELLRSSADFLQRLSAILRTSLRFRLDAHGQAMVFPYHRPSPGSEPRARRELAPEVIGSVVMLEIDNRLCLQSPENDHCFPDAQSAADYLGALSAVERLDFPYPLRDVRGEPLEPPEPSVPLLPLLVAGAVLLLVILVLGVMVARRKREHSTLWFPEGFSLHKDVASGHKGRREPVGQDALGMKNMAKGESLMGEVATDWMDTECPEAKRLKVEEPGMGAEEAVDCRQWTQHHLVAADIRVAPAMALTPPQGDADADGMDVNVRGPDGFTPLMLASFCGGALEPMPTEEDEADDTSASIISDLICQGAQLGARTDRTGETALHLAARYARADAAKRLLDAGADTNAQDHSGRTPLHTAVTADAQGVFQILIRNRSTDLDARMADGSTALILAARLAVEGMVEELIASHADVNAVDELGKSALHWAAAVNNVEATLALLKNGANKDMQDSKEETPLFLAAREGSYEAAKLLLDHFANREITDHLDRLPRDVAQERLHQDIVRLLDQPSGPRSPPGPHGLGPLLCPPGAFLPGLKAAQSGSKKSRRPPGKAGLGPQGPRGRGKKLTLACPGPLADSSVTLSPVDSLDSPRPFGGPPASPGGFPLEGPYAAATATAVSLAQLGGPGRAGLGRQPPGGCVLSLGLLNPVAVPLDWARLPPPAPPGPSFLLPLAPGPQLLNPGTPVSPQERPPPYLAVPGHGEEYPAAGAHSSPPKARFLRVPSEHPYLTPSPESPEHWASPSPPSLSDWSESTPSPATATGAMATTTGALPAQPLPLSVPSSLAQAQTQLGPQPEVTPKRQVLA
Experiment [10] is described as follows: probe aEGFR binding to arrayed compounds – biochemical, biotinylated probe, 635/667 nm fluorescence, primary screen (AID 1097).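 Note: probe is a biotinylated anti-EGFR antibody binding compounds printed on slides; score combines fluorescence near 667 nm and signal to noise of each spot.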 To be noted: small-molecule microarray, higher = more signal.
The test system of experiment [11] is Plasmodium falciparum Sir2 (PF13_0152, Sir2A). Nature of the experiment: Plasmodium falciparum Sir2A binding compounds – biochemical, small-molecule microarray, 635 nm fluorescence, primary screen (AID 1098).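 Note: score merges spot fluorescence intensity with its signal-to-noise ratio.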 As to conditions: fluorescence 635 nm, higher = more signal.
Experiment [12] can be described thus: probe aDKK1 binding to arrayed compounds – biochemical, biotinylated probe, 635/667 nm fluorescence, primary screen (AID 1099).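 Note: score merges 667nm spot fluorescence with signal to noise across triplicate slides; reference of the scale not given here.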 To be noted: small-molecule microarray, higher = more signal.
A short description of experiment [13]: probe aCHRDL2 binding to arrayed compounds – biochemical, biotinylated probe, 635/667 nm fluorescence, primary screen (AID 1100). To be noted: small-molecule microarray, higher = more signal.
The nature of experiment [14]: change in splice reporter luminescence, either direction, cell-based, HEK293, spliceosome inhibition project, primary screen (AID 1101).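 Note: HEK293 cells carrying a splicing-competent luciferase reporter gene; test concentration not given here.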 To be noted: HEK293 splicing luciferase reporter, 24 h, higher = more signal, called active from +8 up or from −8 down.
The target of experiment [15] is Fibroblast growth factor 10 (Homo sapiens) (UniProt O15520). Nature of the experiment: compounds binding fibroblast growth factor 10 – biochemical, small-molecule microarray, 635 nm fluorescence, primary screen (AID 1102). To be noted: FGF10 binding, fluorescence 635 nm, higher = more signal.
Chain of Fibroblast growth factor 10 (Homo sapiens) (O15520 whole entry, looked up): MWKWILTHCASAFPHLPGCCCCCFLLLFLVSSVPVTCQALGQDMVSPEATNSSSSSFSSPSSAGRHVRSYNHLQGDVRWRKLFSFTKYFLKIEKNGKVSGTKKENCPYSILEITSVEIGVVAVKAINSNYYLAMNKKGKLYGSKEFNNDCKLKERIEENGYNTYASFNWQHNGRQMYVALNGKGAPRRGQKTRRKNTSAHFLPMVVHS
The test system of experiment [16] is glycogen synthase kinase-3 (GSK3A per assay name; protocol says GSK3B). Nature of the experiment: compounds binding glycogen synthase kinase-3 – biochemical, small-molecule microarray, 635 nm fluorescence, GSK3A, primary screen (AID 1103). Note: the record names both GSK3A and GSK3B. To be noted: fluorescence 635 nm, higher = more signal.
The target in experiment [17] is Epidermal growth factor receptor (Homo sapiens) (UniProt P00533). Nature of the experiment: compounds binding epidermal growth factor receptor – biochemical, small-molecule microarray, 635 nm fluorescence, primary screen (AID 1104).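 Note: score merges 667 nm emission intensity with spot signal to noise over triplicate slides.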 As to conditions: EGFR binding, higher = more signal.
Chain of Epidermal growth factor receptor (Homo sapiens) (P00533 whole entry, looked up): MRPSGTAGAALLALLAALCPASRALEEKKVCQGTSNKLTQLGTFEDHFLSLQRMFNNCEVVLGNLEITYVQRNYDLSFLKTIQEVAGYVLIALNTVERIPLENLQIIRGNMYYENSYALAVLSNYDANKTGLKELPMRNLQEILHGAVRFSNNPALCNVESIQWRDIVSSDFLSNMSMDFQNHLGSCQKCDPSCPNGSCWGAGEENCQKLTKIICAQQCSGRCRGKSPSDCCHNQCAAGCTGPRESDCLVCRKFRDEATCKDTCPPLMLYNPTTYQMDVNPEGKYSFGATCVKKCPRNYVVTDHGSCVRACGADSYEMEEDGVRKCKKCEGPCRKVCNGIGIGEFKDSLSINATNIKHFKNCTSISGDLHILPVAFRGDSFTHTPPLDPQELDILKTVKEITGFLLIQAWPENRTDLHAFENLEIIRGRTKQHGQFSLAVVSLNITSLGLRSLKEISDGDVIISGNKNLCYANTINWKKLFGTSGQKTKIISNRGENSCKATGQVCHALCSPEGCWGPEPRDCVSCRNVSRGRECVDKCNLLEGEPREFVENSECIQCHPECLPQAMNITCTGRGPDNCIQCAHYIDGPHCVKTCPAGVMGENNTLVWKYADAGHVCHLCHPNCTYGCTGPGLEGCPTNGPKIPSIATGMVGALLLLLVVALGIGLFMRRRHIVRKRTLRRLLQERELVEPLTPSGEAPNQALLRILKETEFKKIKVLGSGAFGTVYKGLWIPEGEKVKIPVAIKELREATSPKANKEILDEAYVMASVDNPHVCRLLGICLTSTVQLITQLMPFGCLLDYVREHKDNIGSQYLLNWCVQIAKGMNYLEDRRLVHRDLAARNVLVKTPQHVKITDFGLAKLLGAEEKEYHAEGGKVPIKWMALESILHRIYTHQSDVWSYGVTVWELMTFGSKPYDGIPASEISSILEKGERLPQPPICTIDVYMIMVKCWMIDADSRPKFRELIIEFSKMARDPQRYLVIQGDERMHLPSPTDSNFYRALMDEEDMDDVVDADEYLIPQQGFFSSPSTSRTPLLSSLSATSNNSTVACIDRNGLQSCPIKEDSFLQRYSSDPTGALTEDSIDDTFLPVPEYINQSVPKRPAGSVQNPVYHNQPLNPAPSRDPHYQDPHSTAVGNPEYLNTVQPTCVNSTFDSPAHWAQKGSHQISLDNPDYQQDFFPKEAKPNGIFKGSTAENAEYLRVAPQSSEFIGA
The target of experiment [18] is Follistatin-related protein 3 (Homo sapiens) (UniProt O95633). Nature of the experiment: compounds binding follistatin-related protein 3 – biochemical, small-molecule microarray, 635 nm fluorescence, primary screen (AID 1105).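 Note: score merges emission near 667 nm and signal to noise per printed spot across three slides.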 To be noted: FSTL3 binding, higher = more signal.
Chain of Follistatin-related protein 3 (Homo sapiens) (O95633 whole entry, looked up): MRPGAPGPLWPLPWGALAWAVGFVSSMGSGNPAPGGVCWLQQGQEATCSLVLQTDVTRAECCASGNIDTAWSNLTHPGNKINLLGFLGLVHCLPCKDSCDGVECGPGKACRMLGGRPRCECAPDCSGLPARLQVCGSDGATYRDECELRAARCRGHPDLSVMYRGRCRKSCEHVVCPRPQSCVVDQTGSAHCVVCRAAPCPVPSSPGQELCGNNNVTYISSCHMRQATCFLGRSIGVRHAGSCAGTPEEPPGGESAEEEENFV
Experiment [19] addresses Dickkopf-related protein 1 (Homo sapiens) (UniProt O94907). Nature of the experiment: small molecules binding DKK1 protein – biochemical, small-molecule microarray, 635 nm fluorescence scan, primary screen (AID 1106).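 Note: score merges emission near 667 nm with signal to noise over three replicate slides.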 As to conditions: higher = more signal.
The test system of experiment [20] is Inhibin beta A chain (activin A). Nature of the experiment: small molecules binding activin A – biochemical, small-molecule microarray, 635 nm fluorescence scan, primary screen (AID 1107).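 Note: mouse activin A protein probed at 4.33 µg/mL on printed slides; score merges bound-protein fluorescence near 667 nm with spot signal-to-noise.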 To be noted: INHBA, higher = more signal.

SMILES strings stand for the structures. The source made the active and inactive calls.

Chain of Dickkopf-related protein 1 (Homo sapiens) (O94907 whole entry, looked up): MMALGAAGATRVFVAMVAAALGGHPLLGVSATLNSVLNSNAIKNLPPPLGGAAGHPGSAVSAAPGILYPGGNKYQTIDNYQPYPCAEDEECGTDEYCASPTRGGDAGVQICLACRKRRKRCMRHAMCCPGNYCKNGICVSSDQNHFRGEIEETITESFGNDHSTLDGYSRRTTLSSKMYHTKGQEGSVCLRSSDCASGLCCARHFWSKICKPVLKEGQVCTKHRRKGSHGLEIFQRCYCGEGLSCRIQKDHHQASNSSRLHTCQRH

In the case of `COc1cc2c(cc1O)C(C1CC1)N(Cc1cccc(OC(F)(F)F)c1)CC2` (stereo not given), the composite z-score in experiment [1] was 0.694; in [5] it was 1.88; in experiment [7], -0.0575; in experiment [8], -0.242; in [9], -0.167; in experiment [10], 0.0009. Besides, the composite z-score is -0.102 in [11]; 0.149 in experiment [12]; 0.542 in experiment [13]; -0.293 in [15]; -0.567 in [16]; -0.881 in experiment [17]. Also, the composite z-score is -0.0671 in [18], -0.248 in [19] and 1.45 in experiment [20]. Besides, the z-score in experiment [2] was -2.19 (inactive); in [3] it was -5.25 (inactive); in experiment [4], -2.53 (inactive); in [6], 0.394 (inactive); in [14], 0.654 (inactive).
For the molecule `CC(C)N1C(=O)c2ccccc2[C@@H](C(=O)NCCN2CCOCC2)[C@@H]1c1ccc(CO)cc1`, the composite z-score in experiment [1] is -1.01; in experiment [5], 0.518; in experiment [7] it was -0.0613; in [8] it was -0.465; in experiment [9], -0.616; in experiment [10], -0.212. In addition, the composite z-score in [11] was -0.256; in experiment [12], -0.005; in experiment [13], 0.917; in experiment [15], -2.1; in [16], -1.05; in experiment [17], -1.85. Further, the composite z-score in [18] is -1.01; in experiment [19], -1.19; in [20] it was -0.0564. Besides, the z-score in experiment [2] is 0.696 (inactive); in experiment [3], 0.098 (inactive); in experiment [4] it was 0.673 (inactive); in [6] it was -0.589 (inactive); in experiment [14], -0.141 (inactive).
With `Cn1cccc1C(O)C1C=CC2C(=O)N(c3ccccc3)C(=O)C2N1Nc1ccccc1` (stereo not given), the composite z-score amounted to 1.56 in experiment [1]; 3.37 in experiment [5]; 0.27 in experiment [7]; 0.781 in [8]; 1.02 in experiment [9]; 0.0651 in experiment [10]. Further, the composite z-score worked out at 1.19 in [11]; 0.966 in experiment [12]; 1.04 in experiment [13]; 1.3 in experiment [15]; 1.27 in [16]; 0.671 in experiment [17]. Moreover, the composite z-score in experiment [18] is 1.41; in [19] it was 0.456; in experiment [20] it was 0.865. For the same molecule, the z-score in experiment [2] is 0.537 (inactive); in experiment [3], 0.445 (inactive); in experiment [4], 0.566 (inactive); in [6], -0.598 (inactive); in experiment [14], -0.441 (inactive).
In the case of `COc1cc(OC)c(C(O)C2C=CC3C(=O)N(Cc4ccccc4)C(=O)C3N2n2cnnc2)cc1Br` (stereo not given), the composite z-score in experiment [1] was 1.11; in experiment [5] it was 2.89; in experiment [7] it was 0.0208; in [8], 0.404; in [9], 1.07; in experiment [10], -0.0343. Also, the composite z-score in [11] was 1.36; in experiment [12], 0.287; in experiment [13], 0.373; in [15], 1.05; in [16], 1.26; in experiment [17], -0.496. The composite z-score was 0.777 in [18], -1.05 in experiment [19] and -0.769 in experiment [20]. Moreover, the z-score in [2] was -1.92 (inactive); in experiment [3], -1.73 (inactive); in [4], 0.027 (inactive); in experiment [6] it was -1.21 (inactive); in experiment [14], -1.21 (inactive).
In the case of `COc1cc2c(cc1O)C(c1ccc(CN3CCCC3)cc1)N(Cc1cc3c(cc1Br)OCO3)CC2` (stereo not given), the composite z-score in experiment [1] is -0.137; in [5], 0.502; in experiment [7], -0.0576; in experiment [8], -0.244; in experiment [9] it was 0.313; in experiment [10] it was -0.176. Moreover, the composite z-score in [11] was -0.115; in [12], -0.106; in [13] it was -0.097; in [15], 0.41; in experiment [16] it was -0.237; in experiment [17], -0.186. In addition, the values for the composite z-score in experiment [18], in experiment [19] and in [20] were 0.583, -0.367 and 0.992, respectively. Further, the z-score in experiment [2] is -0.312 (inactive); in experiment [3], -6.22 (inactive); in [4], -1.83 (inactive); in experiment [6] it was -3.03 (inactive); in experiment [14] it was 0.373 (inactive).
